Out of some 37,000 compounds screened, about 100 (0.27%) were called active. Cut-off read from the data, not from the text of the source: active = inhibition above about 85%; inconclusive = no clear call, values can overlap the other calls; inactive = below about 68%. The list comes from a sample in which actives are over-represented; it also holds similar structures and randomly drawn compounds.
Assay: inhibitors of MITF, primary screen, MITF inhibitor project, cell-based, luminescence (AID 2240);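 note: human melanocyte line stably carrying TRPM1 promoter luciferase reporter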
Conditions: TRPM1 promoter luciferase, 24 h, active compounds read high, concentration not given here

Q: Which inhibition does the source give for CN(CC(=O)Nc1ccc(F)cc1)S(=O)(=O)c1ccccc1 here?
A: Its inhibition is -37.2% (inactive).

Q: Which inhibition does the source give for COc1ccc(CN(C)C[C@@H]2Oc3ccc(NC(=O)Nc4ccc(OC)cc4)cc3C(=O)N([C@H](C)CO)C[C@H]2C)cc1 here?
A: Its inhibition is -5.96% (inactive).

Q: With CCCN(C)C[C@H]1OCCCC[C@@H](C)Oc2ccc(N(C)C)cc2C(=O)N([C@H](C)CO)C[C@@H]1C as the molecule, how does the inhibition read?
A: The inhibition was 43.3% (inactive).

Q: With CCSC1=C(C#N)C(=O)NCS1 as the molecule, how does the inhibition read?
A: The inhibition was -7.65% (inactive).

Q: With C[C@H](CO)N1C[C@H](C)[C@H](CN(C)C(=O)Nc2ccccc2)Oc2c(NC(=O)Nc3ccc(C(F)(F)F)cc3)cccc2C1=O as the molecule, how does the inhibition read?
A: Its inhibition is 21.9% (inactive).

Q: With C[C@@H]1CCCCO[C@H](CN(C)Cc2ccc(Cl)c(Cl)c2)[C@@H](C)CN([C@H](C)CO)C(=O)c2cc(NS(=O)(=O)c3cn(C)cn3)ccc2O1 as the molecule, how does the inhibition read?
A: The inhibition was -5.53% (inactive).

Q: Which inhibition does the source give for O=C(CCn1nc(-c2ccc(Cl)cc2)c2ccccc2c1=O)Nc1cccc(C(F)(F)F)c1 here?
A: The inhibition was 4.42% (inactive).

Q: Which inhibition does the source give for Cc1nc(SCC(=O)O)[nH]c(=O)c1Oc1ccccc1 here?
A: The inhibition was -13.2% (inactive).

Q: For O=C(c1nc2ncccn2n1)N(Cc1ccccc1)Cc1ccccc1, which inhibition is on record?
A: Its inhibition is 3.11% (inactive).

Q: Which inhibition does the source give for O=C(CN1C(=O)COc2ccc(Cl)cc21)Nc1ccc(N2CCOCC2)cc1 here?
A: Its inhibition is -7.45% (inactive).

Q: For CN(CC(=O)Nc1ccc(Br)cc1)S(=O)(=O)c1ccc2ccccc2c1, which inhibition is on record?
A: The inhibition was 11% (inactive).

Q: Which inhibition does the source give for C[C@H](CO)N1C[C@H](C)[C@H](CN(C)S(=O)(=O)c2cn(C)cn2)Oc2ccc(NS(=O)(=O)c3ccccc3)cc2C1=O here?
A: The inhibition was -1.93% (inactive).

Q: For Cc1ccc(NC(=O)C(C)N(c2ccc(Cl)cc2)S(C)(=O)=O)c(C)c1 (centres undefined), which inhibition is on record?
A: The inhibition was -5.76% (inactive).

Q: With C/C=C(\C)C(=O)OC(/C=C/C(O)C(C)O)C1C=CC(=O)O1 (centres undefined) as the molecule, how does the inhibition read?
A: Its inhibition is -20% (inactive).

Q: With COc1ccc(S(=O)(=O)N(C)C[C@H]2Oc3ccc(NC(=O)C4CC4)cc3CC(=O)N([C@@H](C)CO)C[C@@H]2C)cc1 as the molecule, how does the inhibition read?
A: Its inhibition is -12.4% (inactive).

Q: Which inhibition does the source give for C[C@@H]1CCCCO[C@@H](CN(C)C(=O)CCC(F)(F)F)[C@@H](C)CN([C@H](C)CO)C(=O)c2cc(NC(=O)Nc3ccccc3)ccc2O1 here?
A: Its inhibition is -11.3% (inactive).

Q: With COc1ccc(S(=O)(=O)N(C)C[C@@H]2Oc3ccc(NS(=O)(=O)c4cn(C)cn4)cc3C(=O)N([C@@H](C)CO)C[C@@H]2C)cc1 as the molecule, how does the inhibition read?
A: The inhibition was -3.33% (inactive).

Q: For COc1ccc(NC(=O)N(C)C[C@H]2Oc3c(NC(=O)C4CC4)cccc3C(=O)N([C@@H](C)CO)C[C@@H]2C)cc1, which inhibition is on record?
A: Its inhibition is 0.647% (inactive).

Q: Which inhibition does the source give for CCOC(=O)Cc1csc(NC(=O)c2sc3cccc(F)c3c2Cl)n1 here?
A: Its inhibition is 57.6% (inactive).

Q: Which inhibition does the source give for CC(=O)Nc1ccc(NC(=O)CN(c2ccc(I)cc2)S(C)(=O)=O)cc1 here?
A: Its inhibition is -73.1% (inactive).

Q: Which inhibition does the source give for COc1cc([N+](=O)[O-])ccc1NC(=S)NCc1cc(C)n(C)n1 here?
A: Its inhibition is -13.2% (inactive).

Q: With C[C@@H]1CN([C@H](C)CO)C(=O)c2cc(NC(=O)NC3CCCCC3)ccc2O[C@@H]1CN(C)S(C)(=O)=O as the molecule, how does the inhibition read?
A: Its inhibition is 1.34% (inactive).

Q: For O=C(CN1CCOCC1)Nc1sc2c(c1C(=O)Nc1ccc(Br)cc1)CCC2, which inhibition is on record?
A: The inhibition was 53% (inactive).

Q: For COc1ccc(NC(=O)CSC2CC(=O)N(c3ccc(F)cc3)C2=O)cc1 (centres undefined), which inhibition is on record?
A: Its inhibition is -4.35% (inactive).

Q: With C[C@@H]1CN([C@H](C)CO)C(=O)Cc2cc(NC(=O)NC3CCCCC3)ccc2O[C@H]1CN(C)S(=O)(=O)c1ccc(Cl)cc1 as the molecule, how does the inhibition read?
A: The inhibition was -10.5% (inactive).

Q: Which inhibition does the source give for Cc1ccc(-n2c(SCC(=O)Nc3ccc(F)c(F)c3)nnc2-c2cnccn2)cc1 here?
A: The inhibition was -1.94% (inactive).

Q: For C[C@@H]1CN([C@H](C)CO)C(=O)Cc2cc(NC(=O)CCCN(C)C)ccc2O[C@H]1CN(C)S(=O)(=O)c1cccs1, which inhibition is on record?
A: Its inhibition is -32% (inactive).

Q: Which inhibition does the source give for CCCN1C(=O)C(NS(=O)(=O)c2ccc(N)cc2)(C(F)(F)F)C(C(=O)OC)=C1C (centres undefined) here?
A: Its inhibition is 5.23% (inactive).

Q: With COc1ccc(-c2cnc3c(-c4ccsc4)cnn3c2)cc1 as the molecule, how does the inhibition read?
A: Its inhibition is 26.7% (inactive).

Q: With CCCCn1c(O)c(C#N)c(C)cc1=O as the molecule, how does the inhibition read?
A: Its inhibition is -16.6% (inactive).

Q: Which inhibition does the source give for C=C1C(=O)O[C@H]2C3=C(C)C[C@H](OC(C)=O)C[C@]3(C)CC[C@@H]12 here?
A: The inhibition was 8.27% (inactive).

Q: With Cc1noc(C)c1NC(=O)Nc1cccc2c1O[C@@H](CN(C)Cc1ccc(C(F)(F)F)cc1)[C@@H](C)CN([C@@H](C)CO)C2=O as the molecule, how does the inhibition read?
A: Its inhibition is 1.59% (inactive).

Q: For CC(=O)Nc1nc2ccccc2s1, which inhibition is on record?
A: The inhibition was -10.3% (inactive).

Q: For C=CCn1c2ccccc2c2nnc(SCC(=O)N3c4ccccc4Sc4ccccc43)nc21, which inhibition is on record?
A: Its inhibition is 27.5% (inactive).

Q: For C[C@@H]1CN([C@@H](C)CO)C(=O)c2cc(NC(=O)C3CCCCC3)ccc2O[C@@H]1CN(C)Cc1ccc(C(=O)O)cc1, which inhibition is on record?
A: The inhibition was 1.31% (inactive).

Q: With C[C@H]1CN([C@@H](C)CO)C(=O)Cc2cc(NC(=O)Cc3ccccc3)ccc2O[C@@H]1CN(C)S(=O)(=O)c1ccc(Cl)cc1 as the molecule, how does the inhibition read?
A: The inhibition was 12.5% (inactive).

Q: Which inhibition does the source give for O=C(O)c1cccc(S(=O)(=O)Nc2ccc(O)cc2Sc2nc3ccccc3s2)c1 here?
A: Its inhibition is 7.04% (inactive).

Q: With Cc1ccc(-c2nnc(SCC(=O)Nc3ccccc3OC(F)F)o2)cc1 as the molecule, how does the inhibition read?
A: The inhibition was -24.6% (inactive).

Q: Which inhibition does the source give for Cc1cc(C)c2c(c1)CC(C)(C)c1[nH]c(-c3ccccc3)nc1-2 here?
A: The inhibition was 12.3% (inactive).

Q: For CC(C)(C)c1ccc(S(=O)(=O)NCC(=O)Nc2ccc(F)cc2)cc1, which inhibition is on record?
A: Its inhibition is 1.01% (inactive).

Q: Which inhibition does the source give for C[C@H](CO)N1C[C@H](C)[C@H](CN(C)C(=O)Nc2ccc(C(F)(F)F)cc2)Oc2ccc(NC(=O)Nc3ccccc3)cc2C1=O here?
A: The inhibition was 43% (inactive).

Q: Which inhibition does the source give for C[C@H]1CN([C@@H](C)CO)C(=O)Cc2cc(NC(=O)Nc3ccccc3)ccc2O[C@H]1CN(C)S(=O)(=O)c1cn(C)cn1 here?
A: Its inhibition is -4.73% (inactive).

Q: For Cc1cc(C(=O)Nc2cccc3c2O[C@@H](CN(C)C(=O)Nc2ccc(F)cc2)[C@H](C)CN([C@@H](C)CO)C3=O)n(C)n1, which inhibition is on record?
A: Its inhibition is -3.61% (inactive).

Q: For C[C@@H]1CN([C@H](C)CO)C(=O)c2cc(NC(=O)CCCCCC(=O)Nc3ccccc3N)ccc2O[C@H]1CN(C)C(=O)Nc1ccc(C(F)(F)F)cc1, which inhibition is on record?
A: The inhibition was 1.03% (inactive).

Q: For COc1ccc(S(=O)(=O)Nc2ccc3c(c2)CC(=O)N([C@H](C)CO)C[C@H](C)[C@H](CN(C)C(=O)Nc2ccccc2)O3)cc1, which inhibition is on record?
A: Its inhibition is -16.9% (inactive).

Q: For C[C@@H]1CN([C@H](C)CO)C(=O)c2cc(NS(=O)(=O)c3cn(C)cn3)ccc2O[C@H]1CN(C)S(=O)(=O)c1ccc(Cl)cc1, which inhibition is on record?
A: The inhibition was -0.174% (inactive).

Q: With C[C@H](CO)N1C[C@H](C)[C@H](CN(C)C(=O)Nc2ccccc2)Oc2ccc(NC(=O)C3CC3)cc2CC1=O as the molecule, how does the inhibition read?
A: The inhibition was -0.845% (inactive).

Q: For C[C@@H]1CN([C@H](C)CO)C(=O)Cc2cc(NC(=O)Nc3ccc4c(c3)OCO4)ccc2O[C@@H]1CN(C)C(=O)Nc1ccccc1, which inhibition is on record?
A: The inhibition was 8.24% (inactive).

Q: Which inhibition does the source give for O=C(CSc1nnc(-c2ccccc2)n1-c1ccccc1)c1cccc([N+](=O)[O-])c1 here?
A: The inhibition was 5.69% (inactive).

Source: PubChem BioAssay AID2240 (Broad Institute, 2010)
